Assay results from PubChem BioAssay.
“And” between values parts separate entries of the source, which are not always exact repeats. Identical values can stand only once. The source made the active and inactive calls.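 How the source made its calls, unless noted: active means thallium flux through the channel raised or lowered by more than 3 SD from vehicle-only wells, actives on both sides; inactive means the rest.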

Legend:
[1] = signal quenchers or enhancers, Cy5 substrate/SSB – biochemical, NIH Clinical Collection, E. coli SSB, artefact control for HCV NS3 helicase inhibitor project (AID 743268; call rule not given here); details: Cy5-oligo bound E. coli SSB, fluorescence interference
[2] = tested on: Hepatitis C virus NS3 helicase; test: blockers of NS3h binding to DNA – biochemical, fluorescence polarization, NIH Clinical Collection, primary screen (AID 743270; call rule not given here); details: NS3 helicase binding to Cy5-dT15 DNA, stronger effect = higher value, concentration not given here
[3] = molecular target: Single-stranded DNA-binding protein (Escherichia coli (strain K12)) (UniProt P0AGE0); test: SSB-ssDNA binding inhibitors – biochemical, fluorescence polarization, NIH Clinical Collection, counter-screen for HCV NS3 helicase inhibitor project (AID 743271; in the data active means inhibition above about 28%); details: E. coli SSB-DNA binding, stronger effect = higher value, concentration not given here
[4] = compounds distorting NS3 helicase fluorescence signal – biochemical, NIH Clinical Collection, artefact control for HCV NS3 helicase inhibitor project (AID 743272; call rule not given here;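 further: HCV NS3 helicase with a Cy5 labelled single stranded DNA probe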); details: fluorescence interference counterscreen, HCV NS3 helicase assay; stronger effect = lower value
[5] = modulation of C. elegans fzo-1 (AID 1259413; call rule not given here;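 further: fzo-1 mutant C. elegans worms in liquid wells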); details: C. elegans fzo-1 modulator screen, mean read-out; stronger effect = higher value
[6] = EMT-state selective cytotoxicity in co-culture – imaging, PC-3E GFP, TEM4-18 mCherry, primary screen (AID 1345086;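 active means compounds killing one labelled cell type while sparing the other, by normalised counts and ratio limits, not self-fluorescent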;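 on all read-outs here: cells exposed to compound for 72 h before imaging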;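 on red/green cell ratio (normalised): normalised mesenchymal count divided by normalised epithelial count so high means epithelial killing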); details: PC-3E GFP / TEM4-18 mCherry co-culture, imaging cell counts, at 1 µM; for red/green cell ratio (normalised): actives lie on both sides, counts scaled to control wells, 1 = unselective
[7] = MELAS cybrid and Rieske KO viability enhancers – cell-based, MELAS cybrids, Rieske KO mouse fibroblasts, CellTiter-Glo, primary screen (AID 1508586;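 active means mean z-score across replicates of 1.96 or higher in either the MELAS or the Rieske mutant cell line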;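 further: z relative to plate mean and SD of compound and empty wells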); details: low glucose
[8] = tested on: F380Y; test: BK channel mutant inhibitors and activators – cell-based, U2OS BacMam, thallium flux, beta subunits, selectivity assay, profiling panel (AID 1259406); details: U2OS BacMam BK variants, at 30 µM;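 further: initial slope of Thallos dye fluorescence rise after thallium is added; log ratio against the mean of 0.3% DMSO vehicle wells on the same plate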
[9] = tested on: F380Y/beta1; test: as above; details: U2OS BacMam BK variants, at 30 µM
[10] = tested on: F380Y/beta2Delta; test: as above; details: U2OS BacMam BK variants, at 30 µM
[11] = tested on: F380Y/beta4; test: as above; details: U2OS BacMam BK variants, at 30 µM
[12] = molecular target: Calcium-activated potassium channel subunit alpha-1 (Homo sapiens) + Leucine-rich repeat-containing protein 26 (Homo sapiens) (UniProt Q12791+Q2I0M4); test: as above; details: U2OS BacMam BK variants, F380Y/Slo1WT/gamma1, at 30 µM
[13] = tested on: R275C; test: as above; details: U2OS BacMam BK variants, at 30 µM
[14] = tested on: R275C/beta1; test: as above; details: U2OS BacMam BK variants, at 30 µM
[15] = tested on: R275C/beta2Delta; test: as above; details: U2OS BacMam BK variants, at 30 µM
[16] = tested on: R275C/beta4; test: as above; details: U2OS BacMam BK variants, at 30 µM
[17] = tested on: R275C/Slo1WT/beta2; test: as above; details: U2OS BacMam BK variants, at 30 µM
[18] = P. berghei load reduction in hepatocytes – cell-based, HepG2, luciferase luminescence, HepG2 viability, primary screen (AID 624349; in the data active means parasite load remaining mostly below about 12%, no sharp cut-off; inactive means mostly above about 10%;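 further: 100% = mean of DMSO negative control wells on the same plate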); details: P. berghei liver stage in HepG2, luciferase luminescence, concentration not given here; parasite load remaining: stronger effect = lower value; viability: measured here: HepG2 viability without parasites
[19] = viability loss with induced miR-34 in A549 – imaging, A549 dox-inducible miR-34, nuclei and caspase counts, primary screen (AID 1347080;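 active means compounds whose cell count with miR-34 switched on is under 0.7 times the count with it off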); details: A549 miR-34 inducible, Hoechst nuclei count, 48 h
[20] = measured here: epithelial PC-3E GFP cell survival
[21] = measured here: mesenchymal TEM4-18 mCherry cell survival
[22] = MELAS cybrid survival, CellTiter-Glo 48 h, stronger effect = higher value
[23] = Rieske KO mouse fibroblast survival, CellTiter-Glo 72 h
[24] = stronger effect = lower value, cell number ratio, induced over uninduced
[25] = measured here: relative caspase fold change +Dox/-Dox
[26] = measured here: total cells with miR-34 induction, stronger effect = lower value
[27] = measured here: total cells without miR-34 induction

Chain of Calcium-activated potassium channel subunit alpha-1 (Homo sapiens) + Leucine-rich repeat-containing protein 26 (Homo sapiens) (Q2I0M4 whole entry, looked up, one chain of several): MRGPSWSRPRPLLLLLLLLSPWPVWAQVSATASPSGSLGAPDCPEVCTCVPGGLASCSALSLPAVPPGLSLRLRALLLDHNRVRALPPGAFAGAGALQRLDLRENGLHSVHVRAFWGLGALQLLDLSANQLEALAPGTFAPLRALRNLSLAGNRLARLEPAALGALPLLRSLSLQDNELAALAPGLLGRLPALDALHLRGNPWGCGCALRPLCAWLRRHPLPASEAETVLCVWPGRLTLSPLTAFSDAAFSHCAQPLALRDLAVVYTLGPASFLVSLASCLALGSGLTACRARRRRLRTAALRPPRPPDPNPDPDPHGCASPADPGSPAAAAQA

CCN(CC)CC#CCOC(=O)C(O)(c1ccccc1)C1CCCCC1 (stereo unspecified)
1.14: normalised cell number [6, 21]
0.474 and 0.0643: z-score [7, 23]
inactive: fluorescence ratio [1] 1.01 | inhibition [2] -5.91% | inhibition [3] 1.05% | fluorescence ratio [4] 0.97 | mean signal [5] 265 | red/green cell ratio (normalised) [6] 1.02 | z-score [7, 22] -0.351 and 0.357 | log fold change Tl+ flux [8] -0.0501 | log fold change Tl+ flux [9] -0.0697 | log fold change Tl+ flux [10] -0.0326 | log fold change Tl+ flux [11] 0.0257 | log fold change Tl+ flux [12] -0.0619 | log fold change Tl+ flux [14] -0.00047 | log fold change Tl+ flux [15] -0.0198 | log fold change Tl+ flux [17] -0.0121
active: log fold change Tl+ flux [13] -0.105 | log fold change Tl+ flux [16] 0.205
1.13: normalised cell number [6, 20]

COc1ccc(C[C@H](C)NC[C@@H](O)c2ccc(O)c(NC=O)c2)cc1
-0.643: z-score [7, 23]
0.716: fold change [19, 25]
inactive: parasite load remaining [18] 66.9% | fluorescence ratio [1] 1.02 | inhibition [2] -9.9% | inhibition [3] -0.1% | fluorescence ratio [4] 0.98 | mean signal [5] 235 | fold change [19, 24] 0.975 | z-score [7, 22] -0.844 | log fold change Tl+ flux [8] -0.0497 | log fold change Tl+ flux [9] -4.2e-05 | log fold change Tl+ flux [10] 0.0145 | log fold change Tl+ flux [11] -0.0214 | log fold change Tl+ flux [12] 0.0199 | log fold change Tl+ flux [13] 0.00389 | log fold change Tl+ flux [14] 0.0191 | log fold change Tl+ flux [15] -0.0506 | log fold change Tl+ flux [16] 0.0483 | log fold change Tl+ flux [17] 0.0259
77.1%: viability [18]
8440: cell count [19, 27]
8230: cell count [19, 26]

CC(C)C[C@H](NC(=O)[C@@H](O)[C@H](N)Cc1ccccc1)C(=O)O
136%: viability [18]
0.817: z-score [7, 23]
inactive: parasite load remaining [18] 23.8% | fluorescence ratio [1] 0.92 | inhibition [2] 0.66% | inhibition [3] 9.06% | fluorescence ratio [4] 0.88 | mean signal [5] 255 | z-score [7, 22] -0.957 | log fold change Tl+ flux [8] -0.0323 | log fold change Tl+ flux [9] -0.0233 | log fold change Tl+ flux [10] 0.0093 | log fold change Tl+ flux [11] -0.0304 | log fold change Tl+ flux [12] -0.0684 | log fold change Tl+ flux [13] -0.0391 | log fold change Tl+ flux [14] 0.000543 | log fold change Tl+ flux [15] -0.0202 | log fold change Tl+ flux [16] 0.00103 | log fold change Tl+ flux [17] -0.0673

CN/C(=C\[N+](=O)[O-])NCCSCc1csc(CN(C)C)n1
104% and 78.4%: viability [18]
1.14: normalised cell number [6, 20]
1.02: normalised cell number [6, 21]
13100: cell count [19, 27]
5.48: fold change [19, 25]
inactive: parasite load remaining [18] 44.5% and 113% | fluorescence ratio [1] 1.02 | inhibition [2] 1.19% | inhibition [3] -0.1% | fluorescence ratio [4] 0.97 | mean signal [5] 274 | red/green cell ratio (normalised) [6] 0.9 | fold change [19, 24] 0.871 | log fold change Tl+ flux [8] 0.0132 | log fold change Tl+ flux [9] -0.0313 | log fold change Tl+ flux [10] 0.0292 | log fold change Tl+ flux [11] 0.0177 | log fold change Tl+ flux [12] -0.0126 | log fold change Tl+ flux [13] 0.0141 | log fold change Tl+ flux [14] -0.02 | log fold change Tl+ flux [15] -0.0114 | log fold change Tl+ flux [16] -0.00775 | log fold change Tl+ flux [17] 0.0359
11400: cell count [19, 26]

NCC(O)c1ccc(O)c(O)c1 (stereo unspecified)
1.64 and 1.95: fold change [19, 25]
10800 and 8140: cell count [19, 27]
1.45: normalised cell number [6, 21]
90.4%: viability [18]
1.16: normalised cell number [6, 20]
inactive: parasite load remaining [18] 46.6% | fluorescence ratio [1] 1.02 | inhibition [2] -2.27% | inhibition [3] 0.29% | fluorescence ratio [4] 0.99 | mean signal [5] 234 | red/green cell ratio (normalised) [6] 1.25 | fold change [19, 24] 1.01 and 0.975 | log fold change Tl+ flux [8] -0.00325 | log fold change Tl+ flux [9] 0.00151 | log fold change Tl+ flux [10] -0.00353 | log fold change Tl+ flux [11] 0.0254 | log fold change Tl+ flux [12] 0.0514 | log fold change Tl+ flux [13] 0.0185 | log fold change Tl+ flux [14] 0.035 | log fold change Tl+ flux [15] -0.0293 | log fold change Tl+ flux [16] 0.0502 | log fold change Tl+ flux [17] 0.093
10900 and 7940: cell count [19, 26]

CC(C)NCC(O)c1ccc(NS(C)(=O)=O)cc1 (stereo unspecified)
0.97: normalised cell number [6, 21]
0.759 and -0.504 and 0.277: z-score [7, 23]
inactive: fluorescence ratio [1] 1.06 | inhibition [2] 1.19% | inhibition [3] -3.95% | fluorescence ratio [4] 0.98 | mean signal [5] 233 | red/green cell ratio (normalised) [6] 0.8 | z-score [7, 22] -0.308 and -0.43 and 0.386 | log fold change Tl+ flux [8] 0.0283 | log fold change Tl+ flux [9] -0.0363 | log fold change Tl+ flux [10] 0.0277 | log fold change Tl+ flux [11] 0.0134 | log fold change Tl+ flux [12] -0.004 | log fold change Tl+ flux [13] -0.065 | log fold change Tl+ flux [14] -0.000905 | log fold change Tl+ flux [15] -0.0581 | log fold change Tl+ flux [16] 0.0206 | log fold change Tl+ flux [17] 0.0082
1.21: normalised cell number [6, 20]

C[C@@H](c1ncncc1F)[C@](O)(Cn1cncn1)c1ccc(F)cc1F
inactive: parasite load remaining [18] 100% | fluorescence ratio [1] 1.03 | inhibition [2] 3.56% | inhibition [3] -6.26% | fluorescence ratio [4] 1.02 | mean signal [5] 264 | red/green cell ratio (normalised) [6] 1.03 | fold change [19, 24] 0.997 | z-score [7, 22] 0.391 | log fold change Tl+ flux [8] 0.0491 | log fold change Tl+ flux [9] -0.0167 | log fold change Tl+ flux [10] 0.0265 | log fold change Tl+ flux [11] 0.000651 | log fold change Tl+ flux [13] -0.0159 | log fold change Tl+ flux [14] 0.036 | log fold change Tl+ flux [15] 0.0278 | log fold change Tl+ flux [16] -0.0222 | log fold change Tl+ flux [17] -0.0193
9170: cell count [19, 27]
-0.0394: z-score [7, 23]
2.46: fold change [19, 25]
active: log fold change Tl+ flux [12] 0.106
0.93: normalised cell number [6, 20]
0.96: normalised cell number [6, 21]
75.1%: viability [18]
9140: cell count [19, 26]
